According to publication PMC5700166:
Numbering of substitutions follows the chain as printed.

Columns and labels:
Test in all cases: protein-binding microarray (PBM); PBM: ~300 nM protein, 6 mM HEPES pH 7.8, 80 mM KCl, 0.5 mM EDTA, 0.5 mM EGTA, 6% glycerol, 35 ng/ul poly-dIdC, 1% milk, 1 h, room temperature; Ap Aiptasia and Nv Nematostella (sea anemones) / Co Capsaspora / Aq Amphimedon (sponge) / Dm Drosophila / Hu human; RHD is the Rel homology domain; high values mean tight binding
Conditions in all cases: dsDNA, one strand shown
GST-Ap-NF-kB RHD = target: T1, GST-Ap-NF-kB RHD (Exaiptasia pallida (Aiptasia), UniProt A0A913YAJ5 2-422)
T1 sequence: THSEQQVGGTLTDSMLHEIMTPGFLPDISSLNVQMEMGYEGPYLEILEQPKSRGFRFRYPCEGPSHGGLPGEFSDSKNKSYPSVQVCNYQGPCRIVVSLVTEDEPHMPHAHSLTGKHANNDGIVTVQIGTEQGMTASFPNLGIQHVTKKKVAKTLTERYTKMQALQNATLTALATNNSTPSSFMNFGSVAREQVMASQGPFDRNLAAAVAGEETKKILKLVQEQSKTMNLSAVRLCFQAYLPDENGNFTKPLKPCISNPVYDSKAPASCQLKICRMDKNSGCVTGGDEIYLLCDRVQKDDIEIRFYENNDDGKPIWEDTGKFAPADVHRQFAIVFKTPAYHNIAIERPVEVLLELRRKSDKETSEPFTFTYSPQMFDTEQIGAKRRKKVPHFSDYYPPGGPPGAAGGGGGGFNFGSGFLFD

[1] = target: T2, GST-Nv-NF-kB (Cys allele) (Nematostella vectensis, UniProt E5G601 2-411)
T2 sequence: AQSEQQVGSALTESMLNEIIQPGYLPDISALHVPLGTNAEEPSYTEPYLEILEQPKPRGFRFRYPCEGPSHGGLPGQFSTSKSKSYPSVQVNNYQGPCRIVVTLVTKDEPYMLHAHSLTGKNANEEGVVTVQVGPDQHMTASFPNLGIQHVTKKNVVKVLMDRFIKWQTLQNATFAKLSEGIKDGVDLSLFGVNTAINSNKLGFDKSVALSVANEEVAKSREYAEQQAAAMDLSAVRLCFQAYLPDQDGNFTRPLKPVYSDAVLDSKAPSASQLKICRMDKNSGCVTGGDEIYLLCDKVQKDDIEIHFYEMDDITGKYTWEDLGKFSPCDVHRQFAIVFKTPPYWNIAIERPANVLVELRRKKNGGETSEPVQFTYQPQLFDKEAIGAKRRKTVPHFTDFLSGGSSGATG

[2] = target: T3, GST-Nv-NF-kB (Ser allele) (Nematostella vectensis, UniProt A7UNT2 2-411)
T3 sequence: T2 sequence with Q21R, C66S, S207N, E215Q, V217A, E225K, A268E, D399E

GST-Co-NF-kB = target: T4, GST-Co-NF-kB (Capsaspora owczarzaki, UniProt F1ARL5 200-546)
T4 sequence: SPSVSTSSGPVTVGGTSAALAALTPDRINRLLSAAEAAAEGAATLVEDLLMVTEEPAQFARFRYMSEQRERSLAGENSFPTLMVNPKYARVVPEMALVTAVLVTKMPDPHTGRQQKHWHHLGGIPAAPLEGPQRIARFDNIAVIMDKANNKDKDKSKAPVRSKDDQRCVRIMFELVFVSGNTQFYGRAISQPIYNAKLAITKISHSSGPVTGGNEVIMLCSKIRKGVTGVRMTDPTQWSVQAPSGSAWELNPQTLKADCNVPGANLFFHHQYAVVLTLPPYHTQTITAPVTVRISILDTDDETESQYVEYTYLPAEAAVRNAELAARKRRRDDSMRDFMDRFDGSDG

GST-Dm-Relish = target: T5, GST-Dm-Relish (Drosophila melanogaster, UniProt Q94527 99-473)
T5 sequence: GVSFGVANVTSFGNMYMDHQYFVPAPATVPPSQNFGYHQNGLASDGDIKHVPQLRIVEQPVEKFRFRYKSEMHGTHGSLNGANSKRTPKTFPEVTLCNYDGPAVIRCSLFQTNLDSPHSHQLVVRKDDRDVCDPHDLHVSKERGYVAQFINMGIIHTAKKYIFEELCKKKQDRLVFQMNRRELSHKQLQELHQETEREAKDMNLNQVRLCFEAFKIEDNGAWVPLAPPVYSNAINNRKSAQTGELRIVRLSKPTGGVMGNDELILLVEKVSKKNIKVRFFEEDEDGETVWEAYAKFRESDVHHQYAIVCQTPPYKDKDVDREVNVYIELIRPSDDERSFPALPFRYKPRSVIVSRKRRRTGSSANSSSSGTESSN

GST-Aq-NF-kB = target: T6, GST-Aq-NF-kB (Amphimedon queenslandica, UniProt A9Y5G7 2-389)
T6 sequence: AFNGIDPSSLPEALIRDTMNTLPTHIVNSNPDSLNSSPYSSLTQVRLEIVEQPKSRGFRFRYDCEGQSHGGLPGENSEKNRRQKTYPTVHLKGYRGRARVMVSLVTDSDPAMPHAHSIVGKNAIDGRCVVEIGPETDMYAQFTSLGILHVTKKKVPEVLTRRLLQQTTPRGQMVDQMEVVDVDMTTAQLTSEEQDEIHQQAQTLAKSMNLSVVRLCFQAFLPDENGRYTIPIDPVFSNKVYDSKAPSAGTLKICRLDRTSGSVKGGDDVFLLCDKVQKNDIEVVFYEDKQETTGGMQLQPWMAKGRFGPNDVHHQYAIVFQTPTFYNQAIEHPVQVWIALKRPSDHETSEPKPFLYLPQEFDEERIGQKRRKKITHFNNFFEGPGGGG

GST-Hu-p50 = GST-Hu-p50 (Homo sapiens, UniProt P19838 7-356)
Sequence of GST-Hu-p50 (P19838 7-356): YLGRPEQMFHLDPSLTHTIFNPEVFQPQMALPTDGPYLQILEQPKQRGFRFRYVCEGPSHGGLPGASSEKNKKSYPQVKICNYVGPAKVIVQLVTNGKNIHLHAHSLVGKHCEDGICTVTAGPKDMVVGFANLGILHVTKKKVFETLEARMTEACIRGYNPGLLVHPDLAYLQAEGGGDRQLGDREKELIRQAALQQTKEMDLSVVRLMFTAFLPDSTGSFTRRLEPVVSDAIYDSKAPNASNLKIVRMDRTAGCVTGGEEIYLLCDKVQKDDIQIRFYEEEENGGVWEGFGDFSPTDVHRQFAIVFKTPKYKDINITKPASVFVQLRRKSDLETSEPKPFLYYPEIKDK

Row | Sequence | binding signal (GST-Ap-NF-kB RHD) | binding signal [1] | binding signal [2] | binding signal (GST-Co-NF-kB) | binding signal (GST-Dm-Relish) | binding signal (GST-Aq-NF-kB) | binding signal (GST-Hu-p50)
1 | CCGATTAACATCAAAAATTCCCCTGATGTTAATCGGGTCTTGATTCGCTTGACGCTGCTG | 10.4 z-score | 12.8 z-score | 14 z-score | 9.75 z-score | 9.69 z-score | 9.6 z-score | 7.99 z-score
2 | CCGATTAACATCAAATAATCCCCTGATGTTAATCGGGTCTTGATTCGCTTGACGCTGCTG | 8.76 z-score | 10 z-score | 10.6 z-score | 5.91 z-score | 7.99 z-score | 7.75 z-score | 6.78 z-score
3 | CCGATTAACATCAAAGTTCCCCCTGATGTTAATCGGGTCTTGATTCGCTTGACGCTGCTG | 8.84 z-score | 8.65 z-score | 9.29 z-score | 11.3 z-score | 8.65 z-score | 7.49 z-score | 6.75 z-score
4 | CCGATTAACATCAGGGAAAATTATGATGTTAATCGGGTCTTGATTCGCTTGACGCTGCTG | 5.47 z-score | 7.77 z-score | 8.46 z-score | 6.45 z-score | 2.28 z-score | 6.77 z-score | 5.34 z-score
5 | CCGATTAACATCACTCATCCCCGTGATGTTAATCGGGTCTTGATTCGCTTGACGCTGCTG | 1.85 z-score | 3.17 z-score | 3.8 z-score | 2.78 z-score | 2.33 z-score | 2.51 z-score | 2.23 z-score
6 | CCGATTAACATCAGGGGAATTACTGATGTTAATCGGGTCTTGATTCGCTTGACGCTGCTG | 8.73 z-score | 10.6 z-score | 10.2 z-score | 7.45 z-score | 10.2 z-score | 8.27 z-score | 7.09 z-score
7 | CCGATTAACATCAGATAATCCCCTGATGTTAATCGGGTCTTGATTCGCTTGACGCTGCTG | 8.1 z-score | 8.93 z-score | 9.43 z-score | 4.09 z-score | 6.59 z-score | 7.45 z-score | 6.48 z-score
8 | CCGATTAACATCAAAATTTCCCCTGATGTTAATCGGGTCTTGATTCGCTTGACGCTGCTG | 10.2 z-score | 11.6 z-score | 14.6 z-score | 10.6 z-score | 8.41 z-score | 8.46 z-score | 7.8 z-score
9 | CCGATTAACATCAATTTCCCCCGTGATGTTAATCGGGTCTTGATTCGCTTGACGCTGCTG | 7.85 z-score | 6.59 z-score | 8.85 z-score | 12.3 z-score | 5.65 z-score | 6.15 z-score | 6.52 z-score
10 | CCGATTAACATCAGAAAACCCCATGATGTTAATCGGGTCTTGATTCGCTTGACGCTGCTG | 6.36 z-score | 5.53 z-score | 4.86 z-score | 1.75 z-score | 8.35 z-score | 5.03 z-score | 5.88 z-score
11 | CCGATTAACATCAACATTCCCCCTGATGTTAATCGGGTCTTGATTCGCTTGACGCTGCTG | 7.55 z-score | 8.25 z-score | 8.8 z-score | 9.34 z-score | 4.3 z-score | 6.29 z-score | 6.48 z-score
12 | CCGATTAACATCAAAAAAATCCCTGATGTTAATCGGGTCTTGATTCGCTTGACGCTGCTG | 6.44 z-score | 7.72 z-score | 6.74 z-score | 2.41 z-score | 8.77 z-score | 7.45 z-score | 5.87 z-score
13 | CCGATTAACATCACCCCATCCCCTGATGTTAATCGGGTCTTGATTCGCTTGACGCTGCTG | 4.19 z-score | 2.64 z-score | 4.17 z-score | 2.99 z-score | 2.37 z-score | 3.17 z-score | 3.3 z-score
14 | CCGATTAACATCAGGGGGTTGACTGATGTTAATCGGGTCTTGATTCGCTTGACGCTGCTG | 4.64 z-score | 3.2 z-score | 3.62 z-score | 1.93 z-score | 4.51 z-score | 3.95 z-score | 4.25 z-score
15 | CCGATTAACATCAGGGGGTTGGATGATGTTAATCGGGTCTTGATTCGCTTGACGCTGCTG | 4.25 z-score | 3.25 z-score | 4.6 z-score | 2.05 z-score | 4.45 z-score | 3.38 z-score | 4.51 z-score
16 | CCGATTAACATCATGGGGAAAAATGATGTTAATCGGGTCTTGATTCGCTTGACGCTGCTG | 5.03 z-score | 6.62 z-score | 8.82 z-score | 9.78 z-score | 2.39 z-score | 4.9 z-score | 5.43 z-score
17 | CCGATTAACATCACAGAACCCCCTGATGTTAATCGGGTCTTGATTCGCTTGACGCTGCTG | 7.53 z-score | 5.51 z-score | 7.39 z-score | 2.33 z-score | 7.46 z-score | 5.42 z-score | 6.43 z-score
18 | CCGATTAACATCAGGGTTCCCCATGATGTTAATCGGGTCTTGATTCGCTTGACGCTGCTG | 6.72 z-score | 5.05 z-score | 5.17 z-score | 5.37 z-score | 7.85 z-score | 4.21 z-score | 3.83 z-score
19 | CCGATTAACATCAGCAAATCCCCTGATGTTAATCGGGTCTTGATTCGCTTGACGCTGCTG | 6.73 z-score | 7.25 z-score | 9.83 z-score | 2.93 z-score | 5.54 z-score | 5.19 z-score | 6.91 z-score
20 | CCGATTAACATCAGGGGGGACCCTGATGTTAATCGGGTCTTGATTCGCTTGACGCTGCTG | 6.34 z-score | 4.19 z-score | 3.73 z-score | 4.11 z-score | 6.14 z-score | 5.92 z-score | 4.27 z-score
21 | CCGATTAACATCAAGACTTCCCCTGATGTTAATCGGGTCTTGATTCGCTTGACGCTGCTG | 6.45 z-score | 7.56 z-score | 7.93 z-score | 5.12 z-score | 7.71 z-score | 6.38 z-score | 5.95 z-score
22 | CCGATTAACATCAAAAAATCCCGTGATGTTAATCGGGTCTTGATTCGCTTGACGCTGCTG | 5.57 z-score | 6.22 z-score | 5.2 z-score | 2.99 z-score | 8.31 z-score | 6.71 z-score | 4.97 z-score
23 | CCGATTAACATCAGGGACTCCCCTGATGTTAATCGGGTCTTGATTCGCTTGACGCTGCTG | 11.3 z-score | 9.16 z-score | 7.65 z-score | 4.68 z-score | 10.3 z-score | 9.57 z-score | 6.03 z-score
24 | CCGATTAACATCAGGAACTTCCCTGATGTTAATCGGGTCTTGATTCGCTTGACGCTGCTG | 4.62 z-score | 5.28 z-score | 3.16 z-score | 1.73 z-score | 4.4 z-score | 7.58 z-score | 3.6 z-score
25 | CCGATTAACATCACGAATTCCCCTGATGTTAATCGGGTCTTGATTCGCTTGACGCTGCTG | 8.93 z-score | 10.1 z-score | 10.9 z-score | 7.11 z-score | 6.96 z-score | 6.73 z-score | 6.95 z-score
